Where “and” joins values, the source holds several entries; their conditions need not be identical. Identical values can stand only once. About 79,000 compounds went through this panel and 15% of them were active in at least one assay; those are over-represented in the sample as a whole. Some structures have more than one record in an assay (separate samples or runs), and their calls can disagree. Calls of active or inactive are those of the source. No stated cut-off is given here; in the data, active means growth inhibition above about 70%; inactive means the rest.
Columns and labels:
[1] = NCI Yeast Anticancer Drug Screen. Data for the wt1 strain (AID 149);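 further: 0% = growth of vehicle-treated wt1 cultures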; details: S. cerevisiae wt1 strain (SPY 50644) growth inhibition, stronger effect = higher value
How it was run: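 wt1 yeast, compound-treated; % growth inhibition vs vehicle control.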

[2] = NCI Yeast Anticancer Drug Screen. Data for the rad50EPP+ strain (AID 151);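 further: 0% = growth of vehicle-treated control cultures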; details: S. cerevisiae rad50 mutant strain, stronger effect = higher value
How it was run: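 Yeast strain carrying rad50 alteration (rad50EPP+) exposed to compounds; growth inhibition measured relative to vehicle-treated controls.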

[3] = NCI Yeast Anticancer Drug Screen. Data for the rad50 strain (AID 155);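 further: 0% = growth of vehicle-only cultures of the same strain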; details: S. cerevisiae rad50 strain growth inhibition, stronger effect = higher value
How it was run: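 Genetically altered yeast (DNA repair pathway); compound treatment; growth inhibition vs vehicle ctrl.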

[4] = NCI Yeast Anticancer Drug Screen. Data for the mec2-1 strain (AID 157); details: S. cerevisiae mec2-1 strain, stronger effect = higher value
How it was run: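 mec2-1 yeast strain, carrying an alteration in DNA damage repair or cell cycle control, was exposed to compounds; growth inhibition was measured relative to vehicle-treated controls.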

[5] = NCI Yeast Anticancer Drug Screen. Data for the rad14 strain (AID 159);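 further: 0% = growth of vehicle-treated control cultures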; details: S. cerevisiae rad14 strain growth inhibition, stronger effect = higher value
How it was run: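 Test compounds were applied to a repair-deficient yeast strain. Its growth was then compared with that of cultures given vehicle alone, and inhibition was expressed relative to those controls.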

[6] = NCI Yeast Anticancer Drug Screen. Data for the sgs1 mgt1 strain (AID 161);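 further: 0% = growth of cultures given vehicle only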; details: S. cerevisiae sgs1 mgt1 strain, stronger effect = higher value
How it was run: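 This yeast growth screen uses a strain with defined DNA-repair lesions; compound-treated growth is compared with vehicle-treated growth.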

[7] = NCI Yeast Anticancer Drug Screen. Data for the CLN2oe strain (AID 163);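 further: 0% = growth of vehicle-only control cultures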; details: S. cerevisiae CLN2oe strain, stronger effect = higher value
How it was run: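 Yeast cells carrying a defined cell-cycle control alteration were exposed to test compounds. Growth inhibition was scored against vehicle-treated control cultures.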

[8] = NCI Yeast Anticancer Drug Screen. Data for the cln2 rad14 strain (AID 165);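 further: 0% = growth equal to vehicle treated cultures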; details: S. cerevisiae cln2 rad14 strain, stronger effect = higher value
How it was run: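 Yeast carrying cln2 and rad14 alterations (cell cycle control and DNA damage repair) were exposed to compounds. Growth inhibition was measured against vehicle-treated controls.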

[9] = NCI Yeast Anticancer Drug Screen. Data for the bub3 strain (AID 167); details: S. cerevisiae bub3 mutant strain, stronger effect = higher value
How it was run: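 Yeast carrying a defined mutation is treated with each compound, and growth is compared with that of vehicle-exposed cells to give inhibition.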

[10] = NCI Yeast Anticancer Drug Screen. Data for the wt2 strain (AID 169);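 further: 0% = growth of vehicle-treated yeast cultures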; details: S. cerevisiae wt2 strain growth inhibition, stronger effect = higher value
How it was run: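 Yeast cells were exposed to test compounds, and growth inhibition was measured relative to vehicle-treated controls.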

[11] = NCI Yeast Anticancer Drug Screen. Data for the mlh1 strain (AID 171);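 further: 0% = growth of vehicle-treated control cultures of the same strain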; details: S. cerevisiae mlh1 strain growth inhibition, stronger effect = higher value
How it was run: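 Yeast carrying a defined genetic alteration in DNA damage repair or cell cycle control were exposed to test compounds. Growth inhibition was measured relative to vehicle-treated controls.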

[12] = NCI Yeast Anticancer Drug Screen. Data for the sgs1 strain (AID 173);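 further: 0% = growth of vehicle-only control cultures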; details: S. cerevisiae sgs1 mutant, stronger effect = higher value
How it was run: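 Yeast mutant strains carrying defined defects in DNA damage repair or cell cycle control were exposed to test compounds. Growth inhibition was scored against vehicle-treated controls.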

[13] = NCI Yeast Anticancer Drug Screen. Data for the mlh1 rad18 strain (AID 175); details: S. cerevisiae mlh1 rad18 strain growth inhibition, stronger effect = higher value
How it was run: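 Growth inhibition of the yeast strain was measured after compound exposure and expressed relative to vehicle-treated controls. The strain carries defined defects in DNA damage repair.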

[14] = NCI Yeast Anticancer Drug Screen. Data for the rad18 strain (AID 177); details: S. cerevisiae rad18 mutant growth inhibition, stronger effect = higher value
How it was run: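 Yeast carrying a defined DNA damage repair alteration were exposed to compounds. Growth inhibition was expressed relative to vehicle-treated controls.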

[15] = at 5.0 µM (retest, dose inferred, filed as 0.5)
[16] = at 50.0 µM (retest, dose inferred, filed as 5.0)

Measured: growth inhibition

Cc1ccc(SSc2ccc(C)cc2[N+](=O)[O-])c([N+](=O)[O-])c1
inactive: [1]; at 1.2 µM -2% | [1]; at 3.7 µM 4% | [1]; at 11.0 µM 16% | [1]; at 33.0 µM 50% | [2]; at 1.2 µM 7% | [2]; at 3.7 µM 16% | [2]; at 11.0 µM 48% | [3]; at 1.2 µM 8% | [3]; at 3.7 µM 15% | [3]; [15] 54% | [3]; at 11.0 µM 33% | [3]; at 33.0 µM 68% | [3]; at 50.0 µM 69.5% | [4]; at 1.2 µM -5% | [4]; at 3.7 µM 2% | [4]; [15] 57% | [4]; at 11.0 µM 26% | [4]; at 33.0 µM 66% | [5]; at 1.2 µM -6% | [5]; at 3.7 µM -10% | [5]; at 11.0 µM 10% | [6]; [15] -8% | [7]; at 1.2 µM -11% | [7]; at 3.7 µM 0% | [7]; at 11.0 µM -9% | [7]; at 33.0 µM -5% | [8]; [15] 37% | [9]; at 1.2 µM -3% | [9]; at 3.7 µM -3% | [9]; [15] 26% | [9]; at 11.0 µM 2% | [10]; at 1.2 µM -15% | [10]; at 3.7 µM -6% | [10]; at 11.0 µM 21% | [11]; at 1.2 µM -14% | [11]; at 3.7 µM -8% | [11]; at 11.0 µM -1% | [11]; at 33.0 µM 66% | [12]; at 1.2 µM 0% | [12]; at 3.7 µM 14% | [12]; at 11.0 µM 46% | [13]; [15] 35% | [13]; at 50.0 µM 44.7%
active: [1]; at 100.0 µM 83% | [2]; at 33.0 µM 90% | [2]; at 100.0 µM 87% | [3]; [16] 90% | [3]; at 100.0 µM 86% | [4]; [16] 94% | [4]; at 50.0 µM 78.7% | [4]; at 100.0 µM 86% | [5]; at 33.0 µM 74% | [5]; at 100.0 µM 85% | [6]; [16] 95% | [7]; at 100.0 µM 72% | [8]; [16] 86% | [9]; at 33.0 µM 84% | [9]; [16] 94% | [9]; at 100.0 µM 87% | [10]; at 33.0 µM 82% | [10]; at 100.0 µM 85% | [11]; at 100.0 µM 87% | [12]; at 33.0 µM 91% | [12]; at 100.0 µM 86% | [13]; [16] 80%

CCCCCCCCCCCCCCCCCN
3.15% (inactive) and 90.2% (active): [3]; at 50.0 µM
-6.55% (inactive) and 92% (active): [4]; at 50.0 µM
32.8% (inactive) and 90.2% (active): [9]; at 50.0 µM
23.5% (inactive) and 89.9% (active): [13]; at 50.0 µM
inactive: [1]; at 1.2 µM -23% | [1]; at 3.7 µM -25% | [1]; at 11.0 µM -5% | [2]; at 1.2 µM -14% | [2]; at 3.7 µM 11% | [3]; at 1.2 µM -27% | [3]; at 3.7 µM -17% | [3]; [15] 26% | [4]; at 1.2 µM -37% | [4]; at 3.7 µM -28% | [4]; [15] 51% | [5]; at 1.2 µM -31% | [5]; at 3.7 µM -24% | [5]; at 11.0 µM 14% | [7]; at 1.2 µM -22% | [7]; at 3.7 µM 11% | [8]; [15] 16% | [8]; at 50.0 µM 6.8% and 37% | [9]; at 1.2 µM -10% | [9]; at 3.7 µM -4% | [9]; [15] 54% | [10]; at 1.2 µM -15% | [10]; at 3.7 µM -12% | [10]; at 11.0 µM 49% | [12]; at 1.2 µM -46% | [12]; at 3.7 µM -3% | [12]; at 11.0 µM 58% | [13]; [15] 41% | [14]; at 1.2 µM -38% | [14]; at 3.7 µM -18% | [14]; at 11.0 µM 61% | [14]; at 33.0 µM 15%
active: [1]; at 33.0 µM 90% | [1]; at 100.0 µM 94% | [2]; at 11.0 µM 82% | [2]; at 33.0 µM 97% | [2]; at 100.0 µM 96% | [3]; at 11.0 µM 85% | [3]; at 33.0 µM 97% | [3]; [16] 96% | [3]; at 100.0 µM 94% | [4]; at 11.0 µM 91% | [4]; at 33.0 µM 98% | [4]; [16] 97% | [4]; at 100.0 µM 93% | [5]; at 33.0 µM 95% | [5]; at 100.0 µM 94% | [7]; at 11.0 µM 94% | [7]; at 33.0 µM 98% | [7]; at 100.0 µM 95% | [8]; [16] 90% | [9]; at 11.0 µM 90% | [9]; at 33.0 µM 98% | [9]; [16] 97% | [9]; at 100.0 µM 95% | [10]; at 33.0 µM 90% | [10]; at 100.0 µM 96% | [12]; at 33.0 µM 97% | [12]; at 100.0 µM 96% | [13]; [16] 96% | [14]; at 100.0 µM 93%

Cc1ccc(S(=O)(=O)N/N=C/c2c(O)ccc3ccccc23)cc1
active: [1]; at 100.0 µM 84% | [3]; at 11.0 µM 79% | [3]; at 33.0 µM 82% | [3]; [16] 86% | [3]; at 50.0 µM 79.9% | [3]; at 100.0 µM 78% | [4]; [16] 79% | [4]; at 50.0 µM 79.5% | [4]; at 100.0 µM 79% | [6]; [16] 91% | [7]; at 100.0 µM 71% | [8]; [16] 89% | [9]; at 33.0 µM 70% | [9]; [16] 85% | [9]; at 100.0 µM 77% | [10]; at 33.0 µM 81% | [10]; at 100.0 µM 88% | [11]; at 100.0 µM 78% | [12]; at 11.0 µM 76% | [12]; at 33.0 µM 80% | [12]; at 100.0 µM 87% | [13]; at 50.0 µM 78.5%
inactive: [1]; at 1.2 µM -8% | [1]; at 3.7 µM -15% | [1]; at 11.0 µM 37% | [1]; at 33.0 µM 59% | [2]; at 1.2 µM -6% | [2]; at 3.7 µM 3% | [2]; at 11.0 µM -16% | [2]; at 33.0 µM -8% | [2]; at 100.0 µM 24% | [3]; at 1.2 µM 19% | [3]; at 3.7 µM 10% | [3]; [15] 36% | [4]; at 1.2 µM -1% | [4]; at 3.7 µM 1% | [4]; [15] 53% | [4]; at 11.0 µM 55% | [4]; at 33.0 µM 66% | [6]; [15] -10% | [7]; at 1.2 µM -17% | [7]; at 3.7 µM 8% | [7]; at 11.0 µM 52% | [7]; at 33.0 µM 58% | [8]; [15] 21% | [9]; at 1.2 µM 17% | [9]; at 3.7 µM 34% | [9]; [15] 37% | [9]; at 11.0 µM 55% | [10]; at 1.2 µM -5% | [10]; at 3.7 µM -9% | [10]; at 11.0 µM 43% | [11]; at 1.2 µM -30% | [11]; at 3.7 µM -42% | [11]; at 11.0 µM 49% | [11]; at 33.0 µM 56% | [12]; at 1.2 µM 26% | [12]; at 3.7 µM 42% | [13]; [15] 44% | [13]; [16] 64%
